The text below walks through data of PubChem BioAssay (EPA / NIEHS).

Results filed as inconclusive are left out. Active and inactive are the calls of the source. Rule for the calls, unless noted: active = hit-call score of the fitted dose curve at least 0.9, where 1 is the maximum; inactive = score below 0.9.

Assay [1] concerns the target Oxysterols receptor LXR-alpha (Homo sapiens) (UniProt Q13133). Description: ATG_LXRa_TRANS: Attagene TRANS-FACTORIAL HepG2 Assay for human Liver X Receptor alpha (LXRa) (AID 2282980; active = hit-call score of the fitted dose curve at least 0.9, where 1 is the maximum). Particulars: HepG2 Attagene TRANS reporter, LXRa transactivation. Put shortly:
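Transfect HepG2 with GAL4-UAS multiplex reporter constructs (TRANS format, chimeric receptor-GAL4); treat 24 h; extract RNA, reverse-transcribe, PCR-amplify, FAM-label, HpaI-digest; resolve fragments by capillary electrophoresis. Upward response vs DMSO.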

Assay [2] addresses Oxysterols receptor LXR-beta (Homo sapiens) (UniProt P55055). Description: ATG_LXRb_TRANS: Attagene TRANS-FACTORIAL HepG2 Assay for human Liver X Receptor beta (LXRb) (AID 2282981; active = hit-call score of the fitted dose curve at least 0.9, where 1 is the maximum). Particulars: HepG2 Attagene TRANS GAL4-LXRb reporter, mRNA. In a few lines: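 After 24 h chemical treatment of transfected HepG2 cells carrying exogenous NR-Gal4 chimeras, reporter mRNA was quantified by fluorescent RT-PCR and capillary electrophoresis; activity taken as increase over DMSO controls.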

A short description of assay [3]: ATG_M_32_TRANS: Attagene TRANS-FACTORIAL HepG2 Assay for M32 Transcription Factor (Internal Marker) (AID 2282984; active = hit-call score of the fitted dose curve at least 0.9, where 1 is the maximum;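 note: transcript level of a background control reporter unit measured by RT-PCR and capillary electrophoresis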). The following applies: HepG2 Attagene TRANS M32 internal marker reporter. Put shortly:
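Internal background reporter in transfected HepG2: after 24 h chemical exposure, RNA reverse-transcribed, reporter cDNA amplified, fluorescently labelled and HpaI-cut, then sized by capillary electrophoresis. Gain of signal fitted against DMSO control.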

The target in assay [4] is Nuclear receptor subfamily 4 group A member 2 (Homo sapiens) (UniProt P43354). Nature of the assay: ATG_NURR1_TRANS: Attagene TRANS-FACTORIAL HepG2 Assay for human Nuclear Receptor Related Protein 1 (NURR1) (AID 2282985; active = hit-call score of the fitted dose curve at least 0.9, where 1 is the maximum). Particulars: HepG2 Attagene TRANS reporter, mRNA readout. Put shortly: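 Reporter transcript induction, measured by RT-PCR with fluorescent labelling, HpaI digestion and capillary electrophoresis, after 24 hr dosing of human HepG2 cells transiently expressing an exogenous NR-Gal4 fusion with GAL4-UAS-driven reporters; DMSO as baseline.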

The target of assay [5] is Transcriptional activator Myb (Homo sapiens) (UniProt P10242). Nature of the assay: ATG_Myb_CIS: Attagene CIS-FACTORIAL HepG2 Assay for human Myeloblastosis (Myb) Proto-Oncogene Transcription Factor (AID 2282986). Particulars: HepG2 Attagene CIS-FACTORIAL Myb reporter transcription; actives raise or lower the signal. In a few lines: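 Fluorescence signals from capillary electrophoresis of RT-PCR-amplified reporter cDNA give the read-out. Cells: HepG2 transfected with multiple cis-regulated reporter units. Exposure lasts 24 hours; DMSO defines baseline for gain or loss of signal.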

For assay [6], the target named is Nuclear respiratory factor 1 (Homo sapiens) (UniProt Q16656). Description: ATG_NRF1_CIS: Attagene CIS-FACTORIAL HepG2 Assay for human Nuclear Respiratory Factor 1 (NRF1) Orphan Gene (AID 2282987). Particulars: HepG2 NRF1 cis-element reporter, Attagene multiplex; actives raise or lower the signal. In a few lines: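 Transcriptional reporter readout, one component of a 52-endpoint multiplexed HepG2 panel. Exposure 24 h; mRNA detected via RT-PCR and fluorescent capillary electrophoresis; fitting in both directions against DMSO.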

The nature of assay [7]: ATG_NFI_CIS: Attagene CIS-FACTORIAL HepG2 Assay for human Nuclear Factor I (NFI) (AID 2282989). Particulars: HepG2 cis-regulatory reporter, NFI response element transcription; actives raise or lower the signal. Put shortly:
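HepG2 cells transiently transfected with cis-element-driven multiplexed reporter transcription units, dosed for 24 h. Reporter mRNA quantified by RT-PCR, fluorescent labelling, HpaI digestion and capillary electrophoresis; bidirectional fit versus DMSO baseline.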

For assay [8], the target named is Myc proto-oncogene protein (Homo sapiens) (UniProt P01106). Nature of the assay: ATG_Myc_CIS: Attagene CIS-FACTORIAL HepG2 Assay for human Myelocytomatosis (Myc) Proto-Oncogene Transcription Factor (AID 2282990). Particulars: HepG2, Attagene cis-reporter transcription factor activity; actives raise or lower the signal. In a few lines: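 After 24 h chemical treatment of HepG2 cells carrying multiplexed cis-regulated reporter constructs, reporter transcripts quantified by RT-PCR and capillary electrophoresis of fluorescent fragments. Gain or loss fitted against DMSO baseline.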

A short description of assay [9]: ATG_M_06_TRANS: Attagene TRANS-FACTORIAL HepG2 Assay for M06 Transcription Factor (Internal Marker) (AID 2282983; active = hit-call score of the fitted dose curve at least 0.9, where 1 is the maximum;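 note: reporter transcript level by RT-PCR then capillary electrophoresis fluorescence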). The following applies: HepG2 Attagene TRANS M06 internal marker reporter. Put shortly:
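Background control endpoint: reporter mRNA from transiently transfected HepG2 after 24 h dosing, detected by RT-PCR with capillary electrophoresis fluorescence. Analysed for gain versus DMSO.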

The target of assay [10] is Hepatocyte nuclear factor 4-alpha (Homo sapiens) (UniProt P41235). Nature of the assay: ATG_HNF4a_TRANS: Attagene TRANS-FACTORIAL HepG2 Assay for human Hepatocyte Nuclear Factor 4 alpha (HNF4a) (AID 2282982; active = hit-call score of the fitted dose curve at least 0.9, where 1 is the maximum). The following applies: HepG2 HNF4a transactivation reporter, mRNA readout. Put shortly: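 Activity of an exogenous HNF4a–Gal4 fusion scored as induced GAL4-UAS reporter transcripts after 24 h chemical exposure of transfected human HepG2 cells. Read-out via RT-PCR with 6-FAM labelling and capillary electrophoresis; rise over DMSO baseline.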
Chain of Hepatocyte nuclear factor 4-alpha (Homo sapiens) (P41235 whole entry, looked up, the tested form may be a part): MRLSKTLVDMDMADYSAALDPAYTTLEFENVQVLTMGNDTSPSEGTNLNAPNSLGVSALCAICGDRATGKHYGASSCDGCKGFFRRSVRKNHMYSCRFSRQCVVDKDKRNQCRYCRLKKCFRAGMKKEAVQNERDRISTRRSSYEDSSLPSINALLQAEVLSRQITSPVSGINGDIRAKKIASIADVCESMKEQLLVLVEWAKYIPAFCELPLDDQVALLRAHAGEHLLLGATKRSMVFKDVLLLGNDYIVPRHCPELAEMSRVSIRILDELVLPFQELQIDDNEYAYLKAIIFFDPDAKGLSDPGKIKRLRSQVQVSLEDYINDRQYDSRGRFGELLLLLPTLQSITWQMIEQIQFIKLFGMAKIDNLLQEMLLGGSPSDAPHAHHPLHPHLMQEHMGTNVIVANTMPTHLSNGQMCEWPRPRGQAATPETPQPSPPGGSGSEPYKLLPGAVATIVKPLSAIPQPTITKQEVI

Chain of Oxysterols receptor LXR-alpha (Homo sapiens) (Q13133 whole entry, looked up, the tested form may be a part): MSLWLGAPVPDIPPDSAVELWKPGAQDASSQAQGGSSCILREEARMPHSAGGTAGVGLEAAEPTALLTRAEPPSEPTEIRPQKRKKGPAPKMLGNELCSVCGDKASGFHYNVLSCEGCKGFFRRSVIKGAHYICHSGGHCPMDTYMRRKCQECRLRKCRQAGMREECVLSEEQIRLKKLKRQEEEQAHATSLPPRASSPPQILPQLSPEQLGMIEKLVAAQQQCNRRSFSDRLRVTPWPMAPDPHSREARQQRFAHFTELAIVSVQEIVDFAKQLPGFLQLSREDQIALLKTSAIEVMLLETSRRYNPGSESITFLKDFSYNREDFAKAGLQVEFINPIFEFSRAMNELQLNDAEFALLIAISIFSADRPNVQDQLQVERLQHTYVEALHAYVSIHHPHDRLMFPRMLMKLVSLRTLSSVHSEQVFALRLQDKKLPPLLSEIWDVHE
Chain of Nuclear receptor subfamily 4 group A member 2 (Homo sapiens) (P43354 whole entry, looked up, the tested form may be a part): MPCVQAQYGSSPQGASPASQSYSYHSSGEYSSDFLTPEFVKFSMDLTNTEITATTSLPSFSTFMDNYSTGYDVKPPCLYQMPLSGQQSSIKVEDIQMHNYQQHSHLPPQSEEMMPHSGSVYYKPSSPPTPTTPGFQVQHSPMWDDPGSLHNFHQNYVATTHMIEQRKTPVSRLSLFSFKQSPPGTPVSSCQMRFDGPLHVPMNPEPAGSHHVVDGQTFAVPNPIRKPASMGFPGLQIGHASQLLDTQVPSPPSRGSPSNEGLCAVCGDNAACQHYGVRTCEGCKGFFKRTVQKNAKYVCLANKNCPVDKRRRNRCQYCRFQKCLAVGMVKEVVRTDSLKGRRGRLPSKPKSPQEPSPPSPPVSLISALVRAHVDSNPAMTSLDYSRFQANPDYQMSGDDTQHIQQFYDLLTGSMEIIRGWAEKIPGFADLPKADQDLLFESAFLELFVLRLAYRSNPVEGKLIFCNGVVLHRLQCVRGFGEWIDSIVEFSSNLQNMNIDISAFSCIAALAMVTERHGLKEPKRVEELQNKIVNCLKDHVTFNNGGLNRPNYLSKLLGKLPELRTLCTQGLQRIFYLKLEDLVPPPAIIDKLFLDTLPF
Chain of Nuclear respiratory factor 1 (Homo sapiens) (Q16656 whole entry, looked up): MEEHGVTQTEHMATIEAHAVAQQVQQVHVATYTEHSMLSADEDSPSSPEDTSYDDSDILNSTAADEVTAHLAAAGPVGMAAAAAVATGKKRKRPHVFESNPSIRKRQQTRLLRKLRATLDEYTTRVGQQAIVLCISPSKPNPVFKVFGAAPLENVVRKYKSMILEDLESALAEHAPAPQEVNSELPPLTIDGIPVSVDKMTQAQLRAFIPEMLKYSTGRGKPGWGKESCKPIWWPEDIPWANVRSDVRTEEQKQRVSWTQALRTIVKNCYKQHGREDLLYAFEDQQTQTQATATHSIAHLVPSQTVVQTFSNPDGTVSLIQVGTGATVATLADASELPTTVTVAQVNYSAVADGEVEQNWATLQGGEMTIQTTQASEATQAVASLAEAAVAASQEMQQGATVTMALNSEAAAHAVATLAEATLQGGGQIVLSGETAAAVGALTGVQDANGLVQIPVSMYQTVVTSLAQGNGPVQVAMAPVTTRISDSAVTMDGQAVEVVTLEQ
Chain of Myc proto-oncogene protein (Homo sapiens) (P01106 whole entry, looked up, the tested form may be a part): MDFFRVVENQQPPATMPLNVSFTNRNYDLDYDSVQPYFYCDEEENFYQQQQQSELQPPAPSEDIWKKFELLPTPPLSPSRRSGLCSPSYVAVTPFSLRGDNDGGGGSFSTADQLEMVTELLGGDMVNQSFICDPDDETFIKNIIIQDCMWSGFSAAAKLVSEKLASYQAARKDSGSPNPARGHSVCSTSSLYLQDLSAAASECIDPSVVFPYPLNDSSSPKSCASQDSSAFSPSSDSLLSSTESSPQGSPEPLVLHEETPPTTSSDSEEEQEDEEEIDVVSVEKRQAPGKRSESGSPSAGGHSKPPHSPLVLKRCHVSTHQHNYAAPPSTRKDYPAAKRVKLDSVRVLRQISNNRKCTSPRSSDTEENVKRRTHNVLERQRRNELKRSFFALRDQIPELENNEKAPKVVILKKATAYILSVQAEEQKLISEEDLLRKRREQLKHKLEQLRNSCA
Chain of Oxysterols receptor LXR-beta (Homo sapiens) (P55055 whole entry, looked up, the tested form may be a part): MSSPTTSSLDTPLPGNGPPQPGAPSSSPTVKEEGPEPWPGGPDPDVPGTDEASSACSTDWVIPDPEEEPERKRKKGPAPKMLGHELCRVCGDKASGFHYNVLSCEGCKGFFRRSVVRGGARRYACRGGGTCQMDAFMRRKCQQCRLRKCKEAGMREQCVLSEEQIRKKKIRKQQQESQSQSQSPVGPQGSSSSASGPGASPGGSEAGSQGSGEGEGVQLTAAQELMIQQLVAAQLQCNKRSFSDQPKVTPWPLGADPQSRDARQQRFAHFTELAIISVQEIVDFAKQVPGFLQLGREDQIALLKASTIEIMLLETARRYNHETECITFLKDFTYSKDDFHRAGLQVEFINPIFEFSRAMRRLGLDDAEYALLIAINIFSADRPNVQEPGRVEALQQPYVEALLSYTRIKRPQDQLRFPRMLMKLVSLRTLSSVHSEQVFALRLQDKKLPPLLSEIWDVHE
Chain of Transcriptional activator Myb (Homo sapiens) (P10242 whole entry, looked up): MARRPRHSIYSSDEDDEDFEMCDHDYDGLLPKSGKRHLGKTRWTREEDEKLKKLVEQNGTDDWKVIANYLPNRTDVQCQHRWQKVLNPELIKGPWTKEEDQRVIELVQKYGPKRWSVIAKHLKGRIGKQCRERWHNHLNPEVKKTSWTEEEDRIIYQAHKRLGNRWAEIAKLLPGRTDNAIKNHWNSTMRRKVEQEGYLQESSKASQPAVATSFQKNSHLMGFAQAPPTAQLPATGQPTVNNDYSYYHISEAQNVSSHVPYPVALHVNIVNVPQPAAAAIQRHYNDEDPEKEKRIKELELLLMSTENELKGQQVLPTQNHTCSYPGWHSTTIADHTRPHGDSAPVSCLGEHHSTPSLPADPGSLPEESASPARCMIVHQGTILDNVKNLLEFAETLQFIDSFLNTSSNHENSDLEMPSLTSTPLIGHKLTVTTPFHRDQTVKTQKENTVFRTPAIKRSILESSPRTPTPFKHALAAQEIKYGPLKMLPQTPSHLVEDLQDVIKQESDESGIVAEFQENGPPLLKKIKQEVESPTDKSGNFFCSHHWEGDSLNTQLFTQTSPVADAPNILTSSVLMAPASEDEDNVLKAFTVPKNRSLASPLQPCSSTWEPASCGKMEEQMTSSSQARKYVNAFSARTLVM

For `COc1ccc(N)cc1`, the outcome in assay [1], in [2], in assay [3], in assay [4], in assay [5] and in assay [6] was inactive. For the same compound, the call in assay [7] and in assay [8] was inactive.
With `OCCCCO`, the call in assay [1], in assay [2], in assay [9], in [4], in [5] and in [6] was inactive. Moreover, the compound was called inactive in [7] and in [8].
As to `COC(F)(C(F)(F)C(F)(F)F)C(F)(C(F)(F)F)C(F)(F)F` (stereo not given), the outcome in assay [1], in assay [2], in [10], in [9], in assay [3] and in [4] was inactive. In addition, the outcome in assay [5], in [6], in [7] and in [8] was inactive.
`C#C[C@]1(O)CC[C@H]2[C@@H]3CCC4=CC(=O)CC[C@]4(C)[C@H]3CC[C@@]21C`: the call in [1], in assay [2], in assay [9], in assay [5], in [6] and in assay [7] was inactive. In assay [8], the result was inactive.
In the case of `CN(C)CCN(C)C`, the call in [1], in assay [2], in assay [10], in assay [3], in assay [4] and in assay [5] was inactive. Also, the outcome in [6], in assay [7] and in assay [8] was inactive.
For the compound `Oc1ccc(Cc2ccc(O)cc2)cc1`, the outcome in [1], in [2], in assay [10], in assay [9], in assay [3] and in assay [5] was inactive. Moreover, the outcome in assay [6], in assay [7] and in assay [8] was inactive.
In the case of `CC(C)(C1CCC(O)CC1)C1CCC(O)CC1` (stereo not given), the outcome in assay [1], in assay [2], in [9], in [4], in [5] and in assay [6] was inactive. Further, the result in assay [7] and in assay [8] was inactive.
Regarding `CCOc1cc(C=O)ccc1O`, the outcome in [1], in [2], in [10], in [9], in [3] and in assay [5] was inactive. Also, the compound was called inactive in assay [6], in assay [7] and in [8].
`CCOC(=O)C(SP(=S)(OC)OC)c1ccccc1` (stereo not given): the compound was called inactive in assay [1], in [2], in assay [3], in assay [4], in assay [5] and in assay [6]. For the same compound, the compound was called inactive in assay [7] and in assay [8].
What is called AC50 is the midpoint of the concentration-response curve, whichever way the signal moves. As to `C[CH2][Hg][S]c1ccccc1C(=O)O`, the compound was classed as inactive in assay [1], in assay [2], in assay [10], in assay [4], in [6] and in assay [8]. In addition, the AC50 in assay [5] is 3.89 µM (active); in assay [7], 1.58 µM (active).
`C=CC(F)(C(F)(F)F)C(F)(F)C(F)(F)F` (stereo not given): the compound was classed as inactive in [1], in assay [2], in assay [10], in assay [9], in [5] and in [6]. In addition, the result in [7] and in assay [8] was inactive.
In the case of `O=C(CCl)NCO`, the compound was classed as inactive in assay [1], in assay [2], in assay [10], in assay [3], in assay [4] and in [5]. For the same compound, the compound was called inactive in assay [6], in assay [7] and in assay [8].
In the case of `O=C(Nc1ccc(Br)cc1)c1cc(Br)cc(Br)c1O`, the result in assay [1], in [2], in [10], in assay [9], in [3] and in [4] was inactive. The call in assay [5] and in assay [8] was inactive. Besides, in [7], the AC50 is 2.27 µM (active).
Turning to `CCOC(=O)OC1=C(c2cc(C)ccc2C)C(=O)NC12CCC(OC)CC2` (stereo not given), the result in assay [1], in assay [2], in assay [10], in [9], in [3] and in assay [4] was inactive. Besides, the outcome in assay [5], in assay [7] and in assay [8] was inactive.
Turning to `C=CCCl`, the call in assay [1], in assay [2], in [10], in assay [3], in assay [5] and in assay [6] was inactive. Moreover, the compound was called inactive in [7] and in [8].
With `OCCN(CCO)CCO`, the compound was classed as inactive in assay [1], in assay [2], in assay [9], in assay [5], in assay [6] and in [7]. In assay [8], the compound was called inactive.
On to `Cl[C@H]1OCCO[C@@H]1Cl`, for which the call in assay [1], in assay [2], in assay [10], in assay [9], in assay [3] and in assay [5] was inactive. For the same compound, the call in assay [6], in assay [7] and in assay [8] was inactive.
`CCOC(=O)Cc1ccccc1`: the call in [1], in [2], in assay [3], in [4], in [5] and in assay [6] was inactive. The compound was classed as inactive in assay [7] and in [8].
Regarding `CCCCCCCCCCCCN(C)C`, the result in assay [1], in [2], in assay [9] and in [5] was inactive. In addition, the results for the AC50 in assay [6], in assay [7] and in assay [8] were 54.2 µM (active), 57.2 µM (active) and 50.9 µM (active), respectively.
As for `C=C(C)[C@@H]1CC=C(C=O)CC1`, the compound was classed as inactive in assay [1], in [2], in assay [9], in assay [4], in assay [5] and in assay [7]. In addition, the outcome in assay [8] was inactive.
`Brc1c(Br)c(Br)c(Oc2c(Br)c(Br)c(Br)c(Br)c2Br)c(Br)c1Br`: the outcome in assay [1], in assay [2], in assay [3], in assay [4], in assay [5] and in assay [6] was inactive. For the same compound, the compound was classed as inactive in assay [7] and in [8].
On to `Nc1ccc(N)cc1`, for which the outcome in assay [1], in assay [2], in [10], in [3], in [5] and in assay [6] was inactive. Also, the compound was called inactive in assay [7] and in [8].
As for `OC(Cc1ccccc1Cl)(Cn1cncn1)C1(Cl)CC1` (stereo not given), the compound was called inactive in assay [1], in assay [2], in assay [10], in [3], in assay [4] and in assay [5]. In addition, the result in [6], in assay [7] and in assay [8] was inactive.
For the compound `C[N+](C)(C)Cc1ccccc1`, the compound was classed as inactive in assay [1], in assay [2], in assay [10], in [3], in assay [5] and in assay [6]. For the same compound, the compound was classed as inactive in [7] and in [8].
On to `N#CS`, for which the call in assay [1], in assay [2], in [10], in assay [9], in assay [5] and in assay [6] was inactive. Moreover, the call in assay [7] and in [8] was inactive.
As to `BrCCCCBr`, the outcome in assay [1], in assay [2], in assay [10], in assay [9], in assay [3] and in assay [5] was inactive. Besides, the compound was classed as inactive in [6], in [7] and in [8].
